Assay results from the supplement of paper PMC6555819.

How the values were obtained:
Experiment in all cases: PBM binding z-score (relative to random genomic background probes); higher = stronger binding; sequences stand for … in GC…GCGATTGACAGCGTAGAATGAAGG
[1] = system: PPARg:RXRa DBDmut IVT, anti-RXR (DBD mutation: RXRa K156A/R161A, NR concentration 270 nM, RXRa partner concentration 90 nM)
Summary of the method: (§1)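 Regression normalization was applied to scanned fluorescence from custom Agilent 4×180K protein-binding microarrays. Before scanning, arrays were incubated 1 h with ligand-free nuclear receptor dimers, and binding was detected with antibodies against each partner (one per run). Binding z-scores use the random background probes as reference.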

[2] = system: PPARg:RXRa IVT, anti-PPARg (NR concentration 270 nM, RXRa partner concentration 90 nM)
Summary of the method: as §1

[3] = system: PPARg DBDmut:RXRa IVT, anti-PPARg (DBD mutation: PPARg1 K132A/R137A, NR concentration 270 nM, RXRa partner concentration 90 nM)
Summary of the method: as §1

[4] = system: PPARg DBDmut IVT, anti-PPARg (DBD mutation: PPARg1 K132A/R137A, NR concentration 270 nM)
Summary of the method: as §1

[5] = system: PPARg homodimer (NR concentration 180 nM)
Summary of the method: as §1

[6] = system: PXR:RXRa (NR concentration 270 nM, RXRa partner concentration 90 nM)
Summary of the method: as §1

[7] = system: PXR homodimer (NR concentration 270 nM)
Summary of the method: as §1

[8] = system: RARa:RXR (NR concentration 270 nM, RXRa partner concentration 90 nM)
Summary of the method: as §1

[9] = system: RARa homodimer (NR concentration 270 nM)
Summary of the method: as §1

[10] = system: RARb:RXRa (NR concentration 270 nM, RXRa partner concentration 90 nM)
Summary of the method: as §1

[11] = system: RARb homodimer (NR concentration 270 nM)
Summary of the method: as §1

[12] = system: RARg:RXRa (NR concentration 270 nM, RXRa partner concentration 90 nM)
Summary of the method: as §1

[13] = system: RARg homodimer (NR concentration 270 nM)
Summary of the method: as §1

[14] = system: RXRa DBDmut IVT, anti-RXR (DBD mutation: RXRa K156A/R161A, NR concentration 90 nM)
Summary of the method: as §1

[15] = system: RXRa homodimer (NR concentration 180 nM)
Summary of the method: as §1

[16] = system: THRa:RXRa (NR concentration 90 nM, RXRa partner concentration 90 nM)
Summary of the method: as §1

[17] = system: THRa homodimer (NR concentration 90 nM)
Summary of the method: as §1

[18] = system: VDR:RXRa (NR concentration 270 nM, RXRa partner concentration 90 nM)
Summary of the method: as §1

[19] = system: VDR homodimer (NR concentration 270 nM)
Summary of the method: as §1

| Sequence | PBM binding z-score [1] | PBM binding z-score [2] | PBM binding z-score [3] | PBM binding z-score [4] | PBM binding z-score [5] | PBM binding z-score [6] | PBM binding z-score [7] | PBM binding z-score [8] | PBM binding z-score [9] | PBM binding z-score [10] | PBM binding z-score [11] | PBM binding z-score [12] | PBM binding z-score [13] | PBM binding z-score [14] | PBM binding z-score [15] | PBM binding z-score [16] | PBM binding z-score [17] | PBM binding z-score [18] | PBM binding z-score [19] |
| --- | --- | --- | --- | --- | --- | --- | --- | --- | --- | --- | --- | --- | --- | --- | --- | --- | --- | --- | --- |
| ACTAGTTGGTCAGCTGAGGTCACAGACAATTCGG | 1.59 | 2.68 | 0.63 | 0.453 | 2.49 | 5.14 | 1.43 | 4.65 | 0.482 | 3.48 | 4.19 | 4.16 | 3.84 | 1.15 | 4.37 | 4.99 | 5.44 | 4.25 | 2.9 |
| CGTCACAGTTCAACTAAGGTAACGTAAAGCACGC | 0.343 | 1.09 | 0.467 | 1.1 | 1.58 | 3.88 | 1.47 | 2.28 | 0.677 | 3.1 | 2.56 | 3.25 | 3.37 | 3.38 | 2.76 | 5.11 | 2.19 | 2.92 | 2.16 |
| CCGACTGGGGCAAAGGTTACCGTACTCAGTACGA | 4.82 | 5.85 | 0.024 | -0.75 | 1.93 | 2.04 | -0.837 | 3.75 | -0.437 | 2.39 | 2.03 | 3.44 | 1.64 | -0.356 | 3.45 | 1.7 | -0.542 | 1.39 | -0.111 |
| CCTAGCACGCCAATCTGGGTCACTCAAGGCTTGA | 3.75 | 4.76 | -0.107 | -0.39 | 0.751 | 0.751 | -0.246 | 1.13 | 0.0845 | 1.06 | 1.94 | 0.768 | 0.494 | 0.349 | 0.974 | 2.61 | 0.789 | 0.379 | 0.435 |
| GATACAGGGTCAGCTAGAGGCCAGGGTATGGAAA | 0.631 | 2.38 | 0.352 | -0.589 | 2.74 | 2.94 | 0.0758 | 4.28 | 0.0773 | 4.06 | 3.59 | 6.74 | 4.95 | 0.978 | 4.38 | 3.08 | 0.844 | 3.14 | 1.01 |
| TCTATTAGTTGGAGGGCAACCGACGAGTCCGTTT | 1.97 | 0.996 | 0.0745 | -0.289 | 1.04 | 1.08 | 1.11 | 0.737 | 0.176 | 1.35 | 1.31 | 0.442 | 0.781 | 1.47 | 0.834 | 0.528 | 0.592 | 1.27 | 1.86 |
| TAGCCTAGGTTAGATCGGGCCAGTATACGCTATA | -0.639 | 0.069 | -0.497 | -0.751 | -0.958 | -0.294 | -0.619 | 0.00533 | -0.589 | 0.0949 | -0.0792 | -0.00796 | 0.127 | -0.662 | -0.141 | 2.61 | -0.725 | -0.4 | -0.374 |
| ATCTCTAGGTAAGACTCATTTCAGTGAAGAACGC | 2.23 | 1.3 | 0.559 | 1.36 | 1.13 | -0.0936 | 0.605 | 0.211 | 1.77 | 0.27 | 0.362 | -0.0496 | 0.0938 | 0.594 | -0.0279 | 0.358 | 0.931 | 0.308 | 0.563 |
| TCATATAGGAAAACAGGTGAAAGTCCGTAAGTTA | 2.83 | 1.11 | 0.0218 | 0.116 | 0.804 | 0.845 | 0.476 | 1.14 | 1.74 | 0.355 | 0.455 | 0.219 | 0.0668 | 1.81 | 1.17 | 0.338 | 0.187 | 1 | 0.639 |
| CCAGACAGGTGAAGGGTAACTCAGTCTGGTACGC | 0.998 | 1.9 | -0.966 | -0.622 | 0.674 | -0.0608 | -0.0922 | 0.0219 | -0.195 | 1.04 | 0.722 | 0.492 | 0.626 | -0.69 | 0.751 | 0.21 | -0.441 | -0.111 | -0.55 |
| ACTTCCGGGTCAACGAGGTTATAGCACGCGTATA | 4.21 | 5.27 | 1.78 | 0.785 | 3.05 | 4.91 | 6.49 | 4.87 | 0.82 | 3.97 | 3.44 | 5.17 | 4.74 | 2.62 | 5.76 | 4.34 | 2.68 | 7.62 | 4.34 |
| TCATATAGCTAAATGCTAGGTGAAAGTCCGATCT | 1.45 | 0.452 | 0.679 | 0.932 | 0.101 | 0.31 | -0.278 | 0.514 | -0.0788 | 0.00512 | 0.184 | 0.0741 | 0.129 | 0.952 | 0.435 | 0.577 | -0.00445 | 0.429 | -0.29 |
| AATCAAAGTTCATCTAGGTAACGTAAGATATGCT | 0.153 | 2.87 | 1.79 | 1.11 | 2.75 | 4.95 | 7.06 | 3.24 | 1.38 | 5.22 | 3.95 | 5.18 | 5.7 | 4.69 | 4.44 | 3.23 | 0.0393 | 5.13 | 4.45 |
| CGTCCAAGGTCAGAGAGGTCAGTGAGTGCCGAGT | 2.89 | 3.66 | -0.0729 | -0.219 | 3.93 | 6.23 | 12.6 | 5.43 | 2.9 | 5.37 | 5.29 | 6.35 | 7.09 | 3.37 | 5.51 | 4.37 | 3.07 | – | 6.07 |
| GCTATTAGTTGAAGGGGCAACCGAATGATTCTCG | 0.421 | -0.0967 | -0.209 | 0.191 | 1.03 | -0.209 | -0.028 | 0.0521 | 0.778 | 0.759 | 0.855 | 0.206 | 0.529 | 0.928 | 0.206 | 0.0187 | -0.194 | -0.246 | 0.212 |
